# Test results: PubChem BioAssay
# Activity calls are given as the source filed them.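 How the source made its calls, unless noted: active means NADPH fluorescence slope more negative than the mean of all samples by about 3 SD, 99.7% confidence; inactive means the rest.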
# What was measured:
# [1] = inhibitors of TNFa-induced NFkB p65 translocation, primary screen, imaging, HUVEC, MLSMR starter and 10KST1 sets (AID 438;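 active means inhibition above 20% together with a positive visual image hit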;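 further: compound added about 3h40 before a 20 min TNFalpha stimulation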;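 on inhibition: signal is the nuclear over cytoplasmic p65 intensity ratio per well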); conditions: HUVEC TNFa-induced p65 nuclear translocation; cell count: measured here: nuclei count (cytotoxicity indicator), at 2.08 µM; inhibition: at 2 µM, stronger effect = higher value, 0% TNFa-plus-vehicle, 100% no-TNFa wells
# [2] = reduction of polyQ htt aggregates in cells – imaging, exon1htt(103Q)mCFP cells, high-content imaging, primary screen (AID 483;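 active means visual image review flags a hit and inhibition of aggregation exceeds 20%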;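 further: compound exposure lasted 3 days before fixation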;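 on nuclei count: percent of the per-plate median nuclei count of sample wells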); conditions: exon1htt(103Q)mCFP cell line, aggregate imaging, at 2 µM; inhibition of aggregation: stronger effect = higher value; nuclei count: measured here: cell count, toxicity
# [3] = endothelial E-selectin expression blockers – imaging, HUVEC, immunofluorescence, MLSMR starter and 10KST1 sets, primary screen (AID 487;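 active means visually confirmed hit in the image check and inhibition above 20%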;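 on inhibition: signal is fraction of cell area covered by stained E-selectin grains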;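 on nuclei count: 100% = median nuclei count of all wells on the same plate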); conditions: HUVEC TNFalpha-induced E-selectin immunofluorescence imaging, at 2 µM; inhibition: stronger effect = higher value; nuclei count: measured here: cell number, toxicity
# [4] = target: Voltage-gated potassium channel subunit beta-2 (Rattus norvegicus) (UniProt P62483); assay: inhibitors of rat Kvbeta2 reductase activity – biochemical, NADPH fluorescence, primary screen (AID 622;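 active means fluorescence slope higher than the sample average by over 3 SD, cut at about -0.22 in these data, passing the limit was not always enough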;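 further: slope of raw intensity against log time taken from 70 to 1610 s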); conditions: recombinant KvBeta, 4-cyanobenzaldehyde reduction, at 10 µM, stronger effect = higher value
# Sequence of Voltage-gated potassium channel subunit beta-2 (Rattus norvegicus) (P62483 whole entry, looked up): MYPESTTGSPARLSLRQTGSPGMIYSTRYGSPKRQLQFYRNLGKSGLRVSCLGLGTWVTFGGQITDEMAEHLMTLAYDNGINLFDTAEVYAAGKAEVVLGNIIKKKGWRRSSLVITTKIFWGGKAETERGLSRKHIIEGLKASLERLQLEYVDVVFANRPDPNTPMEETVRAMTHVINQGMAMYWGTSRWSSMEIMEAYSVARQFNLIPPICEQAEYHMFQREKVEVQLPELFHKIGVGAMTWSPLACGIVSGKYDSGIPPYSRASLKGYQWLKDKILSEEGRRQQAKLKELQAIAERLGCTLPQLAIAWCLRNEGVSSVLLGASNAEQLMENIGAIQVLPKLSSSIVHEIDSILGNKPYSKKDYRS
# [5] = target: Voltage-gated potassium channel subunit beta-2 (Rattus norvegicus) (UniProt P62483); assay: enhancers of rat Kvbeta2 NADPH turnover – biochemical, NADPH fluorescence, primary screen (AID 623); conditions: Recombinant KvBeta, NADPH fluorescence decrease slope, 10 min; at 10 µM; stronger effect = lower value;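 further: fluorescence intensity change per second fitted from 20 to 320 s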
# [6] = target: Alpha-2C adrenergic receptor (Homo sapiens) (UniProt P18825); assay: compounds altering alpha2C-coupled GIRK flux – cell-based, HEK293 alpha2C/GIRK1/2, thallium flux, primary screen (AID 624;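 active means fluorescence slope after compound addition differing from the mean of all screened samples at 99.7% confidence, in either direction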;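 further: slope of fluorescence ratio to pre-addition baseline per second over 15 to 24 s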); conditions: thallium flux BTC fluorescence, at 10 µM, actives lie on both sides
# Sequence of Alpha-2C adrenergic receptor (Homo sapiens) (P18825 whole entry, looked up): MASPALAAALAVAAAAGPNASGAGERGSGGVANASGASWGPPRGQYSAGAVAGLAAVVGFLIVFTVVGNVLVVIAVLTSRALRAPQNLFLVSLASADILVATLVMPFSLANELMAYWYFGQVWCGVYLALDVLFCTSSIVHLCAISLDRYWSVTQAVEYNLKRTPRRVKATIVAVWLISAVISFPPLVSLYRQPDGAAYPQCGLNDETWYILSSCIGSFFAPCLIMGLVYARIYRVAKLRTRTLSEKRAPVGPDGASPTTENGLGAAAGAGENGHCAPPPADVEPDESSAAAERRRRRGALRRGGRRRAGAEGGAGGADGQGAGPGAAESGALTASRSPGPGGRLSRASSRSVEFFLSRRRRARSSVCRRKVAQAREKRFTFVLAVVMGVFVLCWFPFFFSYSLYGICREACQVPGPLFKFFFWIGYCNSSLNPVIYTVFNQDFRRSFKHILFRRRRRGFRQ
# [7] = blockers of RIG-like receptor reporter activation – cell-based, Sendai virus stimulus, luciferase, 10K MLSCN set, TLR/RLR signaling modifier project, primary screen (AID 602276;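 active means inhibition at or above 50% at 10 µM; inactive means inhibition below 50%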;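 further: firefly luciferase from ISG56 promoter only with Renilla not read in this screen; 0% = Sendai virus plus DMSO and 100% = medium plus DMSO without virus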); conditions: HEK293 RL24 IRF3 luciferase reporter, at 10 µM, stronger effect = higher value
# [8] = TLR3 IRF3 reporter activation blockers – cell-based, poly I:C stimulus, luciferase, 10K MLSCN set, primary screen (AID 602277;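 active means inhibition of the reporter signal at or above 50%; inactive means inhibition below 50%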); conditions: HEK293-TLR3 RL24 IRF3 luciferase reporter, at 10 µM, stronger effect = higher value
smiles,measurement,setting,value
CCOc1ccc(-c2nnn(CC(=O)N3CCN(c4ccc(F)cc4)CC3)n2)cc1OCC,cell count,[1],583
same,inhibition,[1],-9.5% (inactive)
same,inhibition of aggregation,[2],-17.1% (inactive)
same,nuclei count,[2],119%
same,inhibition,[3],25% (inactive)
same,nuclei count,[3],101%
same,fluorescence slope,[4],-0.642 (inactive)
same,NADPH fluorescence slope,[5],-1.5e-05 (inactive)
same,slope,[6],0.00403 (inactive)
same,inhibition,[7],16.8% (inactive)
same,inhibition,[8],14% (inactive)
CCOC(=O)c1cnc(-n2cc(C)cn2)nc1Nc1ccccc1OC,cell count,[1],750
same,inhibition,[1],-2.8% (inactive)
same,inhibition of aggregation,[2],17.8% (inactive)
same,nuclei count,[2],105%
same,inhibition,[3],12.5% (inactive)
same,nuclei count,[3],114%
same,fluorescence slope,[4],-0.641 (inactive)
same,NADPH fluorescence slope,[5],-4.8e-05 (inactive)
same,slope,[6],0.0064 (inactive)
same,inhibition,[7],2.82% (inactive)
same,inhibition,[8],10.8% (inactive)
CCn1c(SCc2cccc(C(F)(F)F)c2)nnc1-c1ccco1,cell count,[1],616
same,inhibition,[1],4.8% (inactive)
same,inhibition of aggregation,[2],4.5% (inactive)
same,nuclei count,[2],94.1%
same,inhibition,[3],-15.2% (inactive)
same,nuclei count,[3],104%
same,fluorescence slope,[4],-0.414 (inactive)
same,NADPH fluorescence slope,[5],-3.6e-05 (inactive)
same,slope,[6],0.00568 (inactive)
same,inhibition,[7],13.2% (inactive)
same,inhibition,[8],3.48% (inactive)
O=C(CCSc1nc(-c2ccco2)cc(C(F)(F)F)n1)NCCc1ccccc1,cell count,[1],491
same,inhibition,[1],-8.3% (inactive)
same,inhibition of aggregation,[2],-16.1% (inactive)
same,nuclei count,[2],106%
same,inhibition,[3],23.2% (inactive)
same,nuclei count,[3],104%
same,fluorescence slope,[4],-0.387 (inactive)
same,NADPH fluorescence slope,[5],-3.6e-05 (inactive)
same,slope,[6],0.00564 (inactive)
same,inhibition,[7],-7.29% (inactive)
same,inhibition,[8],-52.7% (inactive)
Cn1c(SCC(=O)N2CCN(c3cccc(Cl)c3)CC2)nnc1-c1ccncc1,cell count,[1],689
same,inhibition,[1],-5.1% (inactive)
same,inhibition of aggregation,[2],-15% (inactive)
same,nuclei count,[2],104%
same,inhibition,[3],-92% (inactive)
same,nuclei count,[3],142%
same,fluorescence slope,[4],-0.373 (inactive)
same,NADPH fluorescence slope,[5],2.3e-06 (inactive)
same,slope,[6],0.00664 (inactive)
same,inhibition,[7],1.74% (inactive)
same,inhibition,[8],-27.2% (inactive)
COC(=O)c1cccc(S(=O)(=O)N2CCC(C)CC2)c1,cell count,[1],326
same,inhibition,[1],-10.3% (inactive)
same,inhibition of aggregation,[2],11.2% (inactive)
same,nuclei count,[2],95.5%
same,inhibition,[3],-70.6% (inactive)
same,nuclei count,[3],93%
same,fluorescence slope,[4],-0.547 (inactive)
same,NADPH fluorescence slope,[5],5.2e-05 (inactive)
same,slope,[6],0.00519 (inactive)
same,inhibition,[7],0.114% (inactive)
same,inhibition,[8],-2.56% (inactive)
Cc1cccc(C2CC(c3ccc(Cl)cc3)Nc3nc(N)nn32)c1 (configuration not stated),cell count,[1],598
same,inhibition,[1],-2.4% (inactive)
same,inhibition of aggregation,[2],18.5% (inactive)
same,nuclei count,[2],58.9%
same,inhibition,[3],-0.5% (inactive)
same,nuclei count,[3],102%
same,fluorescence slope,[4],-0.525 (inactive)
same,NADPH fluorescence slope,[5],-4.5e-05 (inactive)
same,slope,[6],0.00816 (inactive)
same,inhibition,[7],4.61% (inactive)
same,inhibition,[8],25.1% (inactive)
